Where “and” joins values, the source holds several entries; their conditions need not be identical. Equal entries are not always repeated. The whole screen tested about 70,000 compounds, of which about 470 (0.67%) were called active. Where a call stands in place of a potency, no number is given. Not shown: some 18% with an inconclusive outcome. This excerpt belongs to a sample that is enriched for actives. A number with no mark means an inactive call. Calls come from the whole dose curve.
Potency is the fitted concentration of half-maximal effect.

A short description of the experiment: qHTS Assay for Anthrax Lethal Toxin Internalization. Note: nearly all actives have a fitted effect of over 50% in size. The following applies: Cells, FRET ratio (460/530); series mostly up to 40 µM.
As to `C[N+](C)(C)CCCCCNCC12CC3CC(CC(C3)C1)C2`, the activity change, negative = inhibition result was “inactive”.
Same read-out and setting: under `CCCn1c(-c2ccc(F)cc2)nc2c(NCC3CCCN3CC)nc(C)nc21` (stereo not drawn) stands “inactive”.
Same read-out and setting: to `CCCCC(CC)CN` (stereo not drawn) belongs “inactive”; to `C[C@@H](c1ccccc1)N1C(=O)[C@H]2[C@H]3[C@H](O)[C@H](O)C/C(=N/OC[C@@H](O)COCc4ccco4)[C@@H]3CC[C@@H]2C1=O`, 0.141% [at 8 µM].
For the compound `CN=C1SC(C(=O)O)CC(=O)N1C` (stereo not drawn), the activity change, negative = inhibition result was “inactive”.
Same read-out and setting: to `O=Cc1c(Cl)cccc1Cl` belongs “inactive”; to `CCC[C@@H]1C[C@@]1(CCC)C(NC(=O)c1ccc(-c2ccccc2)cc1)c1cccc(Cl)c1` (stereo partly drawn), “inactive”.
On the same count and under the same terms, to `CSc1nnc2c(n1)OC(c1cn(C)c3ccccc13)N(C(C)=O)c1ccccc1-2` (stereo not drawn) belongs “inactive”; to `COC(=O)CCCCCN1C(=O)NC(c2ccc(-c3ccccc3)cc2)C(C(=O)OCc2ccccc2)=C1C` (stereo not drawn), “inactive”.
Consider `C#CCC(C(=O)OC)(C(=O)OC)C(C[N+](=O)[O-])c1ccccc1` (stereo not drawn), for which the activity change, negative = inhibition was 2.17% [at 8 µM].
`CC(C)(C)[Si](OCC[C@@H]1C[C@@]1(C)[C@@H](NP(=O)(c1ccccc1)c1ccccc1)c1ccccc1)(c1ccccc1)c1ccccc1`: the activity change, negative = inhibition result is “inactive”.
The same measure, in the same setting: under `C/C=C1\C(=O)C[C@@H]2[C@@H]3CCC4=CC(=O)CC[C@@]4(C)[C@H]3CC[C@@]12C` stands “inactive”; under `CC(=O)OCC1OC(C#Cc2ccccc2Cl)C=CC1OC(C)=O` (stereo not drawn), -7.54% [at 8 µM]; under `COc1ccc(COC(=O)N/N=C2/C[C@@H](O)[C@@H](O)[C@@H]3[C@@H]4C(=O)N([C@@H](C)c5ccccc5)C(=O)[C@H]4CC[C@@H]23)cc1`, -0.559% [at 8 µM].
Same read-out and setting: under `Cc1nc2ccccc2c(=O)n1CCCn1ccnc1` stands “inactive”.
Still for that read-out and setting: to `CO[C@H]1COC(=O)[C@H](Cc2ccccc2)NC(=O)C/C=C\[C@@H](C)[C@H](OC)COC(=O)C/C=C\[C@@H]1C` belongs 30% [at 8 µM]; to `FC(F)(F)c1ccccc1-c1cc(NCc2ccccc2)ncn1`, “inactive”; to `COc1cccc([C@H]2Oc3ccc(OC)cc3/C(=N\OCC[C@@H]3C=C[C@H](OC(C)=O)[C@H](COC(C)=O)O3)[C@@H]2O)c1`, -2.18% [at 8 µM].
For the compound `CC(=O)N1[C@H](C)C=C[C@]1(Cc1ccccc1)C(=O)NCc1ccccn1`, the activity change, negative = inhibition entry was “inactive”.
The same measure, in the same setting: under `CO[C@H]1COC(=O)C/C=C\[C@H](C)COC(=O)[C@@H](OCc2ccccc2)/C=C\[C@@H]1C` stands -13% [at 1.6 µM]; under `COc1ccccc1CNc1ccnc(-c2c(C)noc2C)n1`, “inactive”; under `CN1CCc2nc(-c3ccccc3)c(-c3ccccc3)cc2C1`, -6.08% [at 8 µM].
The same measure, in the same setting: to `Cn1c(=O)n2n(c1=O)[C@H]1[C@H](O)[C@H]3O[C@H]3C(=O)[C@H]1CC2` belongs 12.4% [at 8 µM]; to `C[C@@H]1C[C@H]2[C@@H]3C[C@H](F)C4=CC(=O)C=C[C@@]4(C)[C@]3(F)[C@H](O)C[C@]2(C)[C@@]1(O)C(=O)CO`, 2.5% [at 3.58 µM]; to `COc1ccc(N)c(OC)c1`, “inactive”.
On to `O=C(Nc1ccccc1-c1nnn(CC(=O)N2CCN(c3ccccc3)CC2)n1)c1cccs1`, for which the activity change, negative = inhibition result was “inactive”.
Same read-out and setting: to `CSc1nc2ccc(S(=O)(=O)N3CCc4ccccc43)cc2s1` belongs “inactive”; to `N#Cc1nc(COc2ccc(-c3ccccc3)cc2)oc1NCc1cccnc1`, “inactive”.
As to `CC(C)CN1CCc2nc(-c3ccccc3)c3c(c2C1)COC(C)C3` (stereo not drawn), the activity change, negative = inhibition was -16% [at 8 µM].
`CO[C@@H]1COC(=O)C/C=C\[C@H](C)[C@@H](NS(=O)(=O)c2ccc(C)cc2)COC(=O)C/C=C\[C@@H]1C`: the activity change, negative = inhibition was -10% [at 8 µM] and -6.83% [at 8 µM].
Still for that read-out and setting: under `COC(=O)[C@@]1(Cc2ccc(F)cc2)[C@H]2c3cc(C(=O)N4CCCC4)n(C[C@H](O)CO)c3C[C@H]2CN1C(=O)c1ccccc1` stands “inactive”; under `CC(C)[C@@H](CC(=O)N[C@@H]1CCNC[C@H]1C(=O)N[C@H](CC(=O)N[C@@H](CCC(=O)O)CC(=O)O)Cc1ccccc1)NC(=O)C[C@H](CO)NC(=O)[C@@H]1CNCC[C@H]1N`, “inactive”; under `COc1ncc2nc(-c3ccc(Cl)cc3)c(=O)n(C)c2n1`, “inactive”.
On the same count and under the same terms, to `Cc1cc(C)cc(C#CC2C=CC(Oc3ccc(C4CCCC4)cc3)C(CO)O2)c1` (stereo not drawn) belongs -16.6% [at 8 µM]; to `COc1ccc(N)c(C)c1`, “inactive”.
`Cc1ccccc1OCC(=O)Nc1ccc(N2CCN(C(=O)C(C)C)CC2)c(Cl)c1`: the Potency was 12.6 µM (active).
Consider `CC(C)CC1(C(=O)NCc2ccccn2)C=CCN1C(=O)c1ccccc1` (stereo not drawn), for which the activity change, negative = inhibition result was “inactive”.
On the same count and under the same terms, under `O=NO` stands “inactive”; under `CS(=O)(=O)N1CCC2(CC1)CN(Cc1ccccc1)C2`, “inactive”.
For the compound `CC(=O)Oc1ccccc1C(=O)Nc1ncc([N+](=O)[O-])s1`, the Potency was 1.26 µM (active).
As for `Oc1ccc(O)c2c(O)cccc12`, the activity change, negative = inhibition entry is “inactive”.
Still for that read-out and setting: to `Cn1c(=O)c(C(=O)Nc2ncccn2)c(O)c2ccccc21` belongs “inactive”.
Take `Cc1nn(Cc2ccc(Cl)c(Cl)c2)c(C)c1NC(=O)c1cc(C2CC2)on1`: the activity change, negative = inhibition entry was “inactive”.
Regarding `S=c1c2[nH]cnc2ncn1CCSc1ncnc2nc[nH]c12`, the activity change, negative = inhibition was -7.68% [at 8 µM].
On to `C=C(C)C1CC=C(C)C(O)C1` (stereo not drawn), for which the activity change, negative = inhibition entry was “inactive”.
For the compound `CC(=O)c1c(O)c(C)c(O)c(Cc2c(O)c3c(c(C(=O)/C=C\c4ccccc4)c2O)OC(C)(C)C=C3)c1O`, the Potency was 15.8 µM (active).
Turning to `COC(=O)[C@@]1(Cc2ccccc2)[C@H]2c3cc(C(=O)N(C)C)n(CCSCCO)c3C[C@H]2CN1C(=O)c1ccccc1`, the activity change, negative = inhibition result is “inactive”.
The same measure, in the same setting: to `COc1ccc2nccc(C(=O)O)c2c1` belongs -6.5% [at 3.58 µM]; to `COc1ccc(C(=O)N2CCC3(CCCN(C(c4ccccc4)c4ccccc4)C3)CC2)cc1`, “inactive”.
On to `N#Cc1nc(Cc2ccccc2)oc1NCCc1ccccc1`, for which the activity change, negative = inhibition result is “inactive”.
With `CCCC[C@@H]1C[C@H]1C(NC(=O)c1ccco1)c1ccc(C(=O)OC)cc1` (stereo partly drawn), the activity change, negative = inhibition result is “inactive”.
As to `CCn1c(CNC(=O)c2ccc(OC)c(OC)c2)nnc1SCC(=O)Nc1ccccc1`, the activity change, negative = inhibition entry is “inactive”.
The same measure, in the same setting: under `O=C(CSC1=Nc2ccccc2C2=NC(c3ccccc3)C(=O)N12)NCC1CCCO1` (stereo not drawn) stands “inactive”; under `CCC(Sc1nncn1C)C(=O)Nc1nnc(-c2ccc(Cl)cc2)s1` (stereo not drawn), “inactive”; under `C[C@H]1CC[C@H](C(=O)O)N[C@@H]1c1ccc(C#Cc2ccccc2)cc1`, 0.0911% [at 1.6 µM].
As to `CCOC(=O)N1CCC(NC(=O)COc2cc(=O)n(C)c3ccccc23)CC1`, the activity change, negative = inhibition entry is “inactive”.
With `COC(=O)[C@@H]1CC[C@H](C)[C@@H](c2ccc(C)cc2)N1C(=O)c1ccc(/C=N\O[C@@H](C)c2cn([C@H](CO)Cc3ccccc3)nn2)cc1`, the activity change, negative = inhibition was 5.23% [at 8 µM].
The same measure, in the same setting: to `COC(=O)[C@H]1C[C@@H]1[C@H](NC(=O)Oc1ccc(F)cc1)c1ccccc1` belongs “inactive”.
For the compound `O=c1[nH]c(=O)n([C@H]2C[C@H](O)[C@H](CO)O2)cc1Br`, the activity change, negative = inhibition result was “inactive”.
Still for that read-out and setting: under `CCCC(Cl)CCCC(Cl)CCC(Cl)CCC(Cl)CCC(Cl)CCCC(Cl)CCC` (stereo not drawn) stands “inactive”; under `CO[C@H]1COC(=O)[C@@H](OCc2ccccc2)/C=C\[C@H](C)[C@@H](OC)COC(=O)[C@H](OCc2ccccc2)/C=C\[C@@H]1C`, -4.42% [at 8 µM].
Same read-out and setting: under `O=P(c1cccs1)(c1cccs1)c1cccs1` stands “inactive”.
Same read-out and setting: under `CCOC(=O)c1sc(NC(=O)C(CC)Sc2nccn2C)nc1C` (stereo not drawn) stands “inactive”.
Consider `O=C(NCCc1ccc(Cl)cc1)C1CC(=O)N(C2CCCCC2)C1` (stereo not drawn), for which the activity change, negative = inhibition entry was “inactive”.
For `CC(C(=O)O)N1C(=O)c2cccc3cccc1c23` (stereo not drawn), the activity change, negative = inhibition entry is “inactive”.
Same read-out and setting: to `CCOC(=O)c1[nH]c2ccc(OC)cc2c1NC(=O)N1CCOCC1` belongs “inactive”.
Turning to `Cc1c(NC(=O)Nc2ccccc2Cl)sc(=S)n1C`, the activity change, negative = inhibition result was “inactive”.
As for `COc1ccc(NC(=O)C2CCCN(S(=O)(=O)c3cccc4cccnc34)C2)cc1` (stereo not drawn), the Potency is 3.16 µM (active).
Still for that read-out and setting: under `c1ccc2c(c1)[I+]c1ccccc1-2` stands 15.8 µM (active).
Consider `Brc1cc(Br)c(Oc2cc(Br)c(Br)cc2Br)cc1Br`, for which the Potency was 1 µM (active).
For the compound `Cc1cc(C(=O)O)ccc1[N+](=O)[O-]`, the activity change, negative = inhibition entry is “inactive”.
The same measure, in the same setting: to `COCCn1c(=O)c(-c2cccs2)nc2cncnc21` belongs “inactive”.
The same measure, in the same setting: under `CC(C)C[C@H](NC(=O)NCCc1ccc(Cl)cc1)C(=O)O` stands “inactive”.
